# PubChem BioAssay (NCATS)
# Records with an inconclusive call do not appear. A number with no mark means an inactive call. Activity calls are given as the source filed them. Calls come from the whole dose curve; as a rule, active = well fitted cell-killing curve with a large enough effect; inconclusive = small, poorly fitted or top-dose-only effect, or effect the other way; inactive = no such curve, though single readings can be large or run the other way.
# What was measured:
# [1] = Quantitative High-Throughput drug screen in 47 multiple myeloma cell lines against the NCATS MIPE library collection: OCIMY1_PLB cell viability assay (AID 1918979); note: nearly all actives have a fitted effect of over 35% in size
# In short: (§1)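 qHTS format: cells plated (500/well), pin-dosed with MIPE 4.0 compounds, kept 48 h at 37 °C. Readout was CellTiter-Glo luminescence, median RLU.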
# [2] = Quantitative High-Throughput drug screen in 47 multiple myeloma cell lines against the NCATS MIPE library collection: MM1S_ATCC cell viability assay (AID 1918980); note: nearly all actives have a fitted effect of over 45% in size
# In short: as §1
# [3] = Quantitative High-Throughput drug screen in 47 multiple myeloma cell lines against the NCATS MIPE library collection: MM1R_ATCC cell viability assay (AID 1918981); note: nearly all actives have a fitted effect of over 35% in size
# In short: as §1
# [4] = Quantitative High-Throughput drug screen in 47 multiple myeloma cell lines against the NCATS MIPE library collection: LP1_DSMZ cell viability assay (AID 1918982); note: nearly all actives have a fitted effect of over 35% in size
# In short: as §1
# [5] = Quantitative High-Throughput drug screen in 47 multiple myeloma cell lines against the NCATS MIPE library collection: KMS28PE_JCRB cell viability assay (AID 1918983); note: nearly all actives have a fitted effect of over 35% in size
# In short: as §1
# [6] = Quantitative High-Throughput drug screen in 47 multiple myeloma cell lines against the NCATS MIPE library collection: L363_DSMZ cell viability assay (AID 1918984); note: nearly all actives have a fitted effect of over 40% in size
# In short: as §1
# [7] = Quantitative High-Throughput drug screen in 47 multiple myeloma cell lines against the NCATS MIPE library collection: KMS34_JCRB cell viability assay (AID 1918985); note: nearly all actives have a fitted effect of over 40% in size
# In short: as §1
# [8] = Quantitative High-Throughput drug screen in 47 multiple myeloma cell lines against the NCATS MIPE library collection: OCIMY7_PLB cell viability assay (AID 1918987); conditions: OCI-MY7 myeloma viability, CellTiter-Glo ATP, 48 h; viability (% of DMSO): at 45.8 µM (top of the series); note: nearly all actives have a fitted effect of over 65% in size
# In short: as §1
# [9] = Quantitative High-Throughput drug screen in 47 multiple myeloma cell lines against the NCATS MIPE library collection: OCIMY5_PLB cell viability assay (AID 1918988); note: nearly all actives have a fitted effect of over 65% in size
# In short: as §1
# [10] = Quantitative High-Throughput drug screen in 47 multiple myeloma cell lines against the NCATS MIPE library collection: OPM1_PLB cell viability assay (AID 1918989); note: nearly all actives have a fitted effect of over 40% in size
# In short: as §1
# [11] = Quantitative High-Throughput drug screen in 47 multiple myeloma cell lines against the NCATS MIPE library collection: SKMM1_PLB cell viability assay (AID 1919863); conditions: SKMM1 myeloma viability, CellTiter-Glo ATP, 48 h; viability: stronger effect = lower value; note: nearly all actives have a fitted effect of over 35% in size
# In short: as §1
# [12] = Quantitative High-Throughput drug screen in 47 multiple myeloma cell lines against the NCATS MIPE library collection: U266_ATCC cell viability assay (AID 1919864); note: nearly all actives have a fitted effect of over 35% in size
# In short: as §1
# [13] = Quantitative High-Throughput drug screen in 47 multiple myeloma cell lines against the NCATS MIPE library collection: XG1_PLB cell viability assay (AID 1919866); note: nearly all actives have a fitted effect of over 35% in size
# In short: as §1
# [14] = Quantitative High-Throughput drug screen in 47 multiple myeloma cell lines against the NCATS MIPE library collection: VP6_DJ cell viability assay (AID 1919867); note: nearly all actives have a fitted effect of over 40% in size
# In short: as §1
# [15] = Quantitative High-Throughput drug screen in 47 multiple myeloma cell lines against the NCATS MIPE library collection: UTMC2_PLB cell viability assay (AID 1919868); conditions: CellTiter-Glo ATP luminescence, 48 h; viability (% of DMSO control): at 45.8 µM (top of the series); note: nearly all actives have a fitted effect of over 55% in size
# In short: as §1
# [16] = Quantitative High-Throughput drug screen in 47 multiple myeloma cell lines against the NCATS MIPE library collection: PE2_PLB cell viability assay (AID 1919869); note: nearly all actives have a fitted effect of over 35% in size
# In short: as §1
# [17] = Quantitative High-Throughput drug screen in 47 multiple myeloma cell lines against the NCATS MIPE library collection: PCM6_Riken cell viability assay (AID 1919870); note: nearly all actives have a fitted effect of over 30% in size
# In short: as §1
# [18] = Quantitative High-Throughput drug screen in 47 multiple myeloma cell lines against the NCATS MIPE library collection: RPMI8226_ATCC cell viability assay (AID 1919871); note: nearly all actives have a fitted effect of over 30% in size
# In short: as §1
# [19] = Quantitative High-Throughput drug screen in 47 multiple myeloma cell lines against the NCATS MIPE library collection: OPM2_DSMZ cell viability assay (AID 1919872); note: nearly all actives have a fitted effect of over 30% in size
# In short: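 We plated 500 myeloma cells per well, pinned in MIPE 4.0 compounds, and incubated for 48 hours at 37C. ATP was then quantified with CellTiter-Glo, with DMSO and media-only wells defining 100% and 0%.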
# [20] = Quantitative High-Throughput drug screen in 47 multiple myeloma cell lines against the NCATS MIPE library collection: XG6_PLB cell viability assay (AID 1919865); note: nearly all actives have a fitted effect of over 40% in size
# In short: as §1
# Potency is the fitted concentration of half-maximal effect.
smiles,measurement,setting,value
CC(C)C[C@H](NC(=O)[C@@H](NC(=O)c1cccc(-c2ccccc2)n1)[C@@H](C)O)B(O)O,Potency,[1],0.0166 µM (active)
same,Potency,[2],0.0132 µM (active)
same,Potency,[3],0.0132 µM (active)
same,Potency,[4],0.0296 µM (active)
same,Potency,[5],0.0235 µM (active)
same,Potency,[6],0.0264 µM (active)
same,Potency,[7],0.0209 µM (active)
same,Potency,[8],0.0148 µM (active)
same,Potency,[9],0.0132 µM (active)
same,Potency,[10],0.0132 µM (active)
same,Potency,[11],0.0743 µM (active)
same,Potency,[12],0.0148 µM (active)
same,Potency,[13],0.0187 µM (active)
same,Potency,[14],0.0093 µM (active)
same,Potency,[15],0.166 µM (active)
same,Potency,[16],0.0118 µM (active)
same,Potency,[17],0.0235 µM (active)
same,Potency,[18],0.0526 µM (active)
same,Potency,[19],0.0418 µM (active)
C[C@H](NC(=O)Cc1cc(F)cc(F)c1)C(=O)N[C@H](C(=O)OC(C)(C)C)c1ccccc1,Potency,[1],inactive
same,Potency,[2],inactive
same,Potency,[3],inactive
same,Potency,[4],inactive
same,Potency,[5],inactive
same,Potency,[6],inactive
same,Potency,[10],inactive
same,viability,[11],105%
same,Potency,[12],inactive
same,Potency,[20],inactive
same,Potency,[16],inactive
same,Potency,[17],inactive
same,Potency,[19],inactive
Cc1ncc(-c2ccnc(Nc3ccc(S(C)(=O)=O)cc3)n2)n1C(C)C,Potency,[1],6.62 µM (active)
same,Potency,[2],2.64 µM (active)
same,Potency,[3],2.35 µM (active)
same,Potency,[4],3.32 µM (active)
same,Potency,[5],5.26 µM (active)
same,Potency,[6],1.66 µM (active)
same,Potency,[8],0.833 µM (active)
same,Potency,[9],3.32 µM (active)
same,Potency,[10],2.35 µM (active)
same,Potency,[11],5.26 µM (active)
same,Potency,[12],3.32 µM (active)
same,Potency,[20],1.87 µM (active)
same,Potency,[13],1.48 µM (active)
same,Potency,[14],1.87 µM (active)
same,Potency,[15],3.32 µM (active)
same,Potency,[16],2.35 µM (active)
same,Potency,[17],0.743 µM (active)
same,Potency,[18],5.9 µM (active)
same,Potency,[19],3.72 µM (active)
CCc1ccc(C(=O)Nc2cc(CN3CCN(C)CC3)cc(C(F)(F)F)c2)cc1C#Cc1cnc2ccnn2c1,Potency,[1],16.6 µM (active)
same,Potency,[2],16.6 µM (active)
same,Potency,[3],18.7 µM (active)
same,Potency,[4],16.6 µM (active)
same,Potency,[5],16.6 µM (active)
same,Potency,[6],6.62 µM (active)
same,Potency,[7],10.5 µM (active)
same,Potency,[8],1.87 µM (active)
same,Potency,[9],1.87 µM (active)
same,Potency,[10],7.43 µM (active)
same,Potency,[11],16.6 µM (active)
same,Potency,[12],18.7 µM (active)
same,Potency,[14],9.35 µM (active)
same,Potency,[15],11.8 µM (active)
same,Potency,[16],4.69 µM (active)
same,Potency,[17],3.72 µM (active)
same,Potency,[18],20.9 µM (active)
same,Potency,[19],14.8 µM (active)
Cn1cc(C2=C(c3c4n(c5ccccc35)CCC(CN)C4)C(=O)NC2=O)c2ccccc21 (stereo not given),Potency,[1],20.9 µM (active)
same,Potency,[2],6.62 µM (active)
same,Potency,[3],11.8 µM (active)
same,Potency,[4],10.5 µM (active)
same,Potency,[5],18.7 µM (active)
same,Potency,[6],7.43 µM (active)
same,Potency,[7],11.8 µM (active)
same,Potency,[9],8.33 µM (active)
same,Potency,[10],7.43 µM (active)
same,Potency,[11],20.9 µM (active)
same,Potency,[12],16.6 µM (active)
same,Potency,[20],7.43 µM (active)
same,Potency,[13],7.43 µM (active)
same,Potency,[14],6.62 µM (active)
same,Potency,[16],7.43 µM (active)
same,Potency,[17],5.26 µM (active)
same,Potency,[18],18.7 µM (active)
same,Potency,[19],18.7 µM (active)
CCC[C@H]1C[C@H](C(=O)N[C@@H]([C@@H]2O[C@@H](SC)[C@@H](O)[C@@H](O)[C@@H]2O)[C@H](C)Cl)N(C)C1,Potency,[1],inactive
same,Potency,[2],inactive
same,Potency,[3],inactive
same,Potency,[4],inactive
same,Potency,[5],inactive
same,Potency,[6],inactive
same,Potency,[7],inactive
same,Potency,[8],inactive
same,Potency,[10],inactive
same,Potency,[20],inactive
same,Potency,[13],inactive
same,Potency,[14],inactive
same,Potency,[16],inactive
same,Potency,[17],inactive
same,Potency,[18],inactive
same,Potency,[19],inactive
CCc1cnn2c(NCc3ccc[n+]([O-])c3)cc(N3CCCC[C@@H]3CCO)nc12,Potency,[1],0.0332 µM (active)
same,Potency,[2],0.0209 µM (active)
same,Potency,[3],0.0166 µM (active)
same,Potency,[4],0.0166 µM (active)
same,Potency,[5],0.0296 µM (active)
same,Potency,[6],0.0235 µM (active)
same,Potency,[7],0.0148 µM (active)
same,Potency,[8],0.0418 µM (active)
same,Potency,[9],0.0209 µM (active)
same,Potency,[10],0.0264 µM (active)
same,Potency,[11],0.0332 µM (active)
same,Potency,[12],0.0372 µM (active)
same,Potency,[13],0.0235 µM (active)
same,Potency,[14],0.0187 µM (active)
same,Potency,[15],0.0187 µM (active)
same,Potency,[16],0.0296 µM (active)
same,Potency,[17],0.0105 µM (active)
same,Potency,[18],0.0372 µM (active)
same,Potency,[19],0.0296 µM (active)
CC(=O)[C@]1(O)Cc2c(O)c3c(c(O)c2[C@@H](O[C@H]2C[C@H](N)[C@@H](O)[C@H](C)O2)C1)C(=O)c1ccccc1C3=O,Potency,[1],0.743 µM (active)
same,Potency,[2],0.0166 µM (active)
same,Potency,[3],0.0526 µM (active)
same,Potency,[4],1.32 µM (active)
same,Potency,[5],0.187 µM (active)
same,Potency,[6],1.32 µM (active)
same,Potency,[7],0.235 µM (active)
same,Potency,[8],0.166 µM (active)
same,Potency,[10],0.418 µM (active)
same,Potency,[11],0.187 µM (active)
same,Potency,[12],0.264 µM (active)
same,Potency,[20],0.235 µM (active)
same,Potency,[13],0.166 µM (active)
same,Potency,[14],0.418 µM (active)
same,Potency,[15],0.0372 µM (active)
same,Potency,[16],0.132 µM (active)
same,Potency,[17],0.187 µM (active)
same,Potency,[18],0.418 µM (active)
same,Potency,[19],0.662 µM (active)
CCNC(=O)Nc1ccc(-c2nc3c(c(N4CCOC[C@H]4C)n2)CCN(C2COC2)C3)cc1,Potency,[1],0.469 µM (active)
same,Potency,[2],1.05 µM (active)
same,Potency,[3],1.05 µM (active)
same,Potency,[4],0.0372 µM (active)
same,Potency,[5],0.833 µM (active)
same,Potency,[6],0.209 µM (active)
same,Potency,[7],1.05 µM (active)
same,Potency,[9],1.66 µM (active)
same,Potency,[10],1.18 µM (active)
same,Potency,[11],0.935 µM (active)
same,Potency,[12],6.62 µM (active)
same,Potency,[20],0.935 µM (active)
same,Potency,[13],0.526 µM (active)
same,Potency,[14],1.05 µM (active)
same,Potency,[15],1.18 µM (active)
same,Potency,[16],1.18 µM (active)
same,Potency,[17],1.32 µM (active)
same,Potency,[18],0.743 µM (active)
same,Potency,[19],1.66 µM (active)
